Results on 40 molecules are retold here after ChEMBL document CHEMBL3988442, “University of Dundee, Small-Polar-MMV Screening Library” (2021).

The target of the assay is T1, Aspartate--tRNA(Asp/Asn) ligase (Mycobacterium tuberculosis (strain ATCC 25618 / H37Rv)) (UniProt P9WFW3).
T1 sequence (whole entry): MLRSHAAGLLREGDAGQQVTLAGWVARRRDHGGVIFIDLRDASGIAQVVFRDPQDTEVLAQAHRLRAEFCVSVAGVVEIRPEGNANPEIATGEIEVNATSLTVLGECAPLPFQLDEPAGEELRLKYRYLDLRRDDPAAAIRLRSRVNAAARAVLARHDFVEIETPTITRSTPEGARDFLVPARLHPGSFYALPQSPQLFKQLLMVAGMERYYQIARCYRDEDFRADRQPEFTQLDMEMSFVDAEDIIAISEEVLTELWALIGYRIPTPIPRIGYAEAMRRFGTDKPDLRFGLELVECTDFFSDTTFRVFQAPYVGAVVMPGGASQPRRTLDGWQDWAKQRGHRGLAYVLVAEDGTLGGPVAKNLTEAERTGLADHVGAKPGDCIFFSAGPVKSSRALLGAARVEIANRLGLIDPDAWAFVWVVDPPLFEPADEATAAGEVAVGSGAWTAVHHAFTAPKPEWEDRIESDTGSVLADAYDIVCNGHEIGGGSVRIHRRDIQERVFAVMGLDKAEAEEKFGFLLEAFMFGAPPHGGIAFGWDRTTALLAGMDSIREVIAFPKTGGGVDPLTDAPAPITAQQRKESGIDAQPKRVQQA
Description: Assay for Asp RNA synthetase-1 from Mycobacterium tuberculosis. The assay is classed as functional. Also on record: scale not given: in the data most compounds retested in dose-response had high values. The conditions noted are these: 30 µM.
Consider `CN(C)c1ccc(CCNC(=O)C2CCC(=O)N(C3CCCC3)C2)cc1` (stereo not given), for which the Percent Effect is -4.1%.

Consider `O=C(CCNS(=O)(=O)c1ccccc1)NCc1ccoc1`, for which the Percent Effect was -2.82%.

As to `COc1cc(CNC(=O)NCCCF)cc(Br)c1OC`, the Percent Effect is -0.885%.

Take `CS(=O)(=O)NCC(=O)NC1CCc2nccn2C1` (stereo not given): the Percent Effect was determined as 2.91%.

On to `CSCC(=O)N1CCCC1c1noc(C2CC2)n1` (stereo not given), for which the Percent Effect was determined as 0.839%.

As for `O=C(NCCc1ccncc1)C1CCN(Cc2ccco2)CC1`, the Percent Effect is -3.6%.

Consider `Cc1ccc(S(=O)(=O)NCCNC(=O)c2ccoc2)cc1F`, for which the Percent Effect is -4.4%.

With `CCn1cc(NC(=O)NC2CCCc3c2cnn3CCO)cn1` (stereo not given), the Percent Effect was -3.64%.

For the molecule `O=C(O)c1csc(S(=O)(=O)N2CCCc3ccc(F)cc32)c1`, the Percent Effect was 1.9%.

For the molecule `O=C(NCC(F)(F)F)NC1CCCc2c1cnn2CCO` (stereo not given), the Percent Effect was -1.62%.

As for `CSCCC1c2nc[nH]c2CCN1Cc1ccnc2ccccc12` (stereo not given), the Percent Effect was 5.78%.

On to `O=C(CN1CCNCC1)N1CC[C@@H](c2ccc3ccccc3c2)[C@H](O)C1`, for which the Percent Effect is -0.747%.

Regarding `CC(O)CN1CCN(C(=O)c2cnn(-c3ccccc3F)c2)CC1` (stereo not given), the Percent Effect was -2.52%.

Turning to `O=S1(=O)C[C@@H]2[C@H](C1)N(Cc1cc(Cl)cc(Cl)c1)CCN2CC1CC1`, the Percent Effect came to 0.655%.

On to `Cc1cc(F)ccc1OC1(C(=O)O)CCN(Cc2ccncc2)CC1`, for which the Percent Effect is -3.25%.

Take `CC(C)CN1CCCn2nc(CNC(=O)c3cccnc3O)cc2C1`: the Percent Effect is -2.56%.

On to `Cc1ccc(CNC(=O)N(Cc2ccccc2F)C2CC2)cn1`, for which the Percent Effect was -0.931%.

Take `OC1(CN2CCCC2)CCCN(Cc2ccc(F)cc2Cl)C1` (stereo not given): the Percent Effect worked out at 4.15%.

As for `CCC[C@@H]1CN(S(=O)(=O)c2ccc(C)c(F)c2)C[C@H]1N(C)C`, the Percent Effect was found to be 0.149%.

For `CC(=O)c1cn(CC(=O)NC(C(=O)O)C(C)C)c2ccccc12` (stereo not given), the Percent Effect is -0.402%.

For `CS(=O)(=O)NCCC(=O)NC1CCc2nccn2C1` (stereo not given), the Percent Effect was 3.25%.

`O=C(O)C(c1ccc2c(c1)OCO2)N1CCC(C(=O)N2CCCC2)CC1` (stereo not given): the Percent Effect was -0.103%.

As for `COc1ccc(-n2cnnc2SCCC#N)cn1`, the Percent Effect is -0.885%.

For the molecule `Cc1cnn(C2CN(Cc3ccc4c(c3)OCCO4)C2)c1`, the Percent Effect worked out at 2.19%.

Turning to `CCC(C(=O)NC)N(c1cccc(C)c1)S(C)(=O)=O` (stereo not given), the Percent Effect was -2.86%.

`Cc1nc2c(c(C)c1CC(=O)Nc1ccc(Cl)cc1)c(=O)[nH]n2C`: the Percent Effect was -4.86%.

For `Cc1n[nH]c(C2CN(CC(=O)NCc3ccco3)CCO2)n1` (stereo not given), the Percent Effect stood at 0.448%.

Turning to `Cc1cnn(CCNCc2ccc(OCc3csc(C)n3)cc2)c1`, the Percent Effect was -0.126%.

For `CC(=O)Nc1cc(C(=O)N2CCOCC2c2ccc(C)o2)ccc1F` (stereo not given), the Percent Effect was -5.67%.

On to `Cc1ccc(CN2CCN(CC3CC3)[C@@H]3CS(=O)(=O)C[C@@H]32)cc1C`, for which the Percent Effect is -3.05%.

Consider `Cc1cc(N2CCN(Cc3ccc(-c4cc[nH]n4)o3)CC2)cc(C)n1`, for which the Percent Effect was determined as 0.126%.

Regarding `Cc1ccc(C2COCCN2C(=O)c2ccc(N(C)C)cc2)o1` (stereo not given), the Percent Effect was -0.816%.

For the molecule `COc1ccc(NC(=O)CCC2CCCN(Cc3ncon3)C2)c(C)c1` (stereo not given), the Percent Effect was determined as 1.11%.

On to `CCc1nc(C)c(C(=O)N2C[C@H]3CC[C@@H]2CN(S(=O)(=O)N(C)C)C3)s1`, for which the Percent Effect is -1.85%.

For `Cc1cccnc1NC(=O)C1CCCN1Cc1ccccc1` (stereo not given), the Percent Effect is -1.55%.

With `CSCc1nc(C(C)(C)NC(=O)OC(C)(C)C)no1`, the Percent Effect is -0.954%.

`CCNC(=O)c1cnc(Cc2ccc(F)cc2)s1`: the Percent Effect was -3.94%.

On to `Cc1nc(C)n(CC2CCCCN2CC(=O)Nc2nncs2)n1` (stereo not given), for which the Percent Effect is -3.83%.

Regarding `CCSCCC(=O)Nc1ncn(CC(=O)NCc2ccccc2)n1`, the Percent Effect is -2.33%.

In the case of `CCOc1ncccc1CNC(=O)N1CCCC1c1ccncc1` (stereo not given), the Percent Effect is -0.287%.
